Pf Dd2 inh – qHTS Primary assay for Inhibitors of Plasmodium falciparum Dd2 growth in vitro; AID 1347417, 2020; Potency, µM (top dose mostly 28.9 µM), without a hit: top-dose activity, negative = inhibition, most hits filed as inhibitors; P. falciparum Dd2 growth, SYBR Green, 72 h; 120,000 tested, 4.3% active; active = well fitted inhibition curve with a large enough effect;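 note: plate controls were DMSO vehicle for no effect and reference drug for full effect; nearly all actives have a fitted effect of over 65% in size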
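Readout: SYBR Green fluorescence, 485 nm excitation, 535 nm emission, after ~16 h lysis at 37C. Before that, Dd2-infected red cells (2.5% hematocrit) grew 72 h with compound, 29 uM top final concentration.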
The depositor's hits bear a star; i = inactive; [ ] = remark or other dose. This is one part of a sample in which hits are shown more often than they occur. Potency is the fitted concentration of half-maximal effect.

SMILES	Pf Dd2 inh
CN(Cc1ccc(Cl)cc1)Cc1ccccc1C(F)(F)F	3%[44.1 µM]
CC(=O)N1CCN(C(=O)N2CC3CC(C2)[C@H]2CCCC(=O)N2C3)CC1 (stereo partly drawn)	21%
CCc1nc2c(c(-c3ccc(Cl)cc3)n1)CCN(Cc1ccccc1)CC2	i
Cc1ccccc1NC(=O)CSc1nc2ccc(NC(=O)c3cccs3)cc2s1	i
CCc1noc(-c2cccn3c(CNC(=O)COc4cccc(C)c4)nnc23)n1	-17%
CC(C)C[C@@H]1N[C@H](C(=O)NC2CCCC2)Cc2cn(CC3CC3)c3cccc1c23	-16%[44.1 µM]
Cn1cc(CN2CCN3C(=O)N(C4CCCCC4)C[C@H]3C2)cn1	i
COc1ccc(-c2noc(-c3cccn3CC(=O)N3CCN(c4ccc(F)cc4)CC3)n2)cc1F	-8%
COc1ccc(-c2nc(C(C)C)nc3c2CCN(C(=O)c2ccc(F)cc2)CC3)cc1	11µM*
CC(C)=CCn1c(-c2ccccc2Cl)cn2cc(C(=O)NCCCO)nc2c1=O	7.9µM*
CCN(CC)CCn1c(=N)n(CC(O)COc2ccccc2C)c2ccccc21 (stereo not drawn)	1.3µM*
Cc1ccccc1Nc1cc2c(nc1-c1ccccc1)nc(C(=O)NCCN(C)C)n2C	7.9µM*
NCCCC(=O)N1CCCC2(Cc3ccccc3CN2C(=O)c2ccccc2)C1 (stereo not drawn)	7%
Cc1cc(CN2CCC(CO)(CN3CCCC3)CC2)ccc1F	-28%
CN1CCCCCC(O)c2cc(C(=O)NCCN3CCOCC3)ccc21 (stereo not drawn)	-16%
COc1ccc(NC(=O)N2CC[C@H]3COC(=O)N3c3cc(C)ccc3C2)cc1	22%[44.1 µM]
Cc1ccccc1-c1nc(-c2c(C)noc2C)cc2cc(CN(C)C)oc12	-9%[44.1 µM]
CCCCN1CCN(c2nc(-c3ccccc3)nc3c2CCNC3)CC1=O	11µM*
COc1ccc(Br)c2c1-c1nc(NC(=O)c3ccc(F)cc3)sc1C2	2.8µM*
CCCS(=O)(=O)N1CCC2(CC1)CN(C(C)=O)CC2COC (stereo not drawn)	8%
COCCOc1ccnc(-c2noc([C@@H]3CCCN3Cc3ccc(C(=O)O)cc3)n2)c1	-26%[44.1 µM]
O=C(CN1C(=O)NC(c2ccc(Cl)cc2)C2=C1COC2=O)Nc1ccc(Br)cc1F (stereo not drawn)	-23%
CCOc1ccc(CN2CCC(CO)(Cc3ccccc3Cl)CC2)cc1	-20%
O=C([C@H]1C[C@@H](F)CN1S(=O)(=O)c1ccc(Cl)cc1)N1CCOCC1	6%
COc1ccccc1N1CCN(C(=O)CSc2nc(-c3ccc(C(C)C)cc3)no2)CC1	0.35µM*
SMILES	Pf Dd2 inh
COc1ccc(C2Cn3nnc(C(=O)N4CCC(C(=O)NCc5ccccc5F)CC4)c3CO2)cc1 (stereo not drawn)	11%
O=C(Nc1cccc(Cl)c1Cl)c1ccc2c(c1)N(Cc1cccc(Cl)c1)C(=O)c1ccccc1S2=O (stereo not drawn)	66%[0.594 µM]
Cc1nc(-c2c3n(c(=O)n(CC(=O)Nc4cccc(Cl)c4C)c2=O)CCCC3)no1	-6%
Cn1ncc(CN2CCCC23CCN(c2ccc(C(F)(F)F)cn2)CC3)c1C1CC1	11µM*
O=C1Nc2ccccc2CN(Cc2ccc(Cl)cc2)C12CCNCC2	7.1µM*
COc1ccc(Br)c2c1-c1nc(NC(=O)c3ccccc3SC)sc1C2	-5%
CCCOc1ccc(Nc2cc(C)nc(C)n2)cc1	0%
COc1ccc(-c2nc(C3CC3)nc3c2CCN(CC2CC2)CC3)cc1	-11%
O=C(CCC1CCN(C(=O)c2ccccc2F)CC1)NC1CC1	-15%
Cc1noc(CN2CCc3nc(-c4ccc(F)cc4F)[nH]c3C2)n1	-7%
O=C1OC[C@@H]2CCN(C3CCC3)Cc3ccc(F)cc3N12	i
CC1CCCCN1CCCNC(=O)Cn1ncc2c3ccccc3n(Cc3ccccc3F)c2c1=O (stereo not drawn)	5µM*
C#CCN(C)C(=O)C[C@@H]1c2nc(NC(=O)COC)sc2C[C@@H]2[C@](C)(CO)[C@H](O)CC[C@]21C	1%
Cc1cnc(C)n1C1CCN(C(=O)CCn2cccn2)CC1	13%
COc1cccc(CN2C(=O)C3(SCC(=O)N3c3cc(C)cc(C)c3)c3ccccc32)c1 (stereo not drawn)	i
CNC(=O)c1cc(-c2cnn(C)c2C)cc2c1OCCN2Cc1cccnc1	i
Cc1ccc(-n2c(C3CCN(C(=O)c4cccc(F)c4)CC3)n[nH]c2=O)cc1	-13%
O=C(Nc1cccc(F)c1)N1Cc2[nH]cnc2C[C@H]1c1nc(-c2ccc(C(F)(F)F)cc2)no1	i
COc1ccc(CNC(=O)c2cc(-c3ccc(C)cc3)nc3n[nH]c(-c4ccc(Br)cc4)c23)cc1	74%
Cc1ncccc1OCC1CN(Cc2cccc(C(F)(F)F)c2)C(=O)c2c(ccnc2-c2ccc(OCC(=O)O)cc2)O1 (stereo not drawn)	-4%
COCCNC(=O)C1COC2(CCN(C(=O)c3ccc(F)cc3)CC2)N1C(=O)c1cccc(OC)c1 (stereo not drawn)	-1%
O=C(Cc1ccccc1)NCC1CN(C(=O)Cc2cccc(Oc3ccccc3)c2)CC12CN(c1ccccc1)C2 (stereo not drawn)	-14%
O=C(Cn1ncc2ccccc2c1=O)N1CCCC(Cc2nc3ccccc3[nH]2)C1 (stereo not drawn)	5%
Cc1ccc(NC(=O)N(Cc2cn(C)c3ccccc23)C2CCCCC2)cc1C	3.5µM*
O=C(CN1C(=O)CNC1=O)N1CCCC(Nc2ccc3c(c2)OCO3)C1 (stereo not drawn)	-2%
SMILES	Pf Dd2 inh
COc1ccc(Cl)cc1S(=O)(=O)N1CCC(n2cnnc2C)CC1	-26%
COc1ccc(N2CCN(CCCNC(=O)c3ccc4nc(N5CCCCC5)sc4c3)CC2)cc1	7%
CC[C@@]1(O)CCN(C(=O)CCc2nc(-c3ccco3)no2)C[C@H]1O	-1%
CCc1ccc(C(=O)c2cn(CC(=O)Nc3cccc(OC)c3)c3ccc(OC)cc3c2=O)cc1	13µM*
O=C(c1ccc(C(F)(F)F)cc1)N1CCC(N2CCCS2(=O)=O)CC1	8%
O=C(Nc1ccccc1)N1CCC(Oc2ccccc2-c2nc(-c3ccccc3)no2)C1 (stereo not drawn)	-5%
O=C(C1CN(c2ccccc2)C(=O)N1)N1CCOCC1 (stereo not drawn)	5%[44.1 µM]
OCc1cccc(-c2ccc3ncc(Nc4cccnc4)n3n2)c1	-4%[44.1 µM]
Cc1ccc(Cn2c(=O)n(Cc3ccc(C(=O)NC4CCN(Cc5ccccc5)CC4)cc3)c(=O)c3ccccc32)cc1	7%
CCCC(=O)N1Cc2ccccc2CC2(CCN(Cc3ccc(NC(C)=O)cc3)C2)C1 (stereo not drawn)	-27%
OCC1(CN2CCCC2)CCN(Cc2ccc(Cl)cc2F)CC1	i
COc1ccc(-c2onc(C)c2C(=O)N2CCC(Cc3ccc(F)cc3)CC2)cc1	-5%
O=C(NCc1ccc(F)cc1F)C1CCN(C(=O)c2ncn3c2COC(c2ccccc2)C3)CC1 (stereo not drawn)	i
COc1cccc(OCc2nc(C(=O)N3CCC4(CC3)CNC(=O)O4)co2)c1	0%
